Here are results for 7 compounds from PubChem BioAssay (Tox21).

Records with an inconclusive call do not appear. Calls of active or inactive are those of the source. Unless noted, calls follow the shape of the full dose curve.

A short description of test [1]: Nuclear factor erythroid 2-related factor 2/antioxidant responsive element (Nrf2/ARE) small molecule agonists: qHTS cell viability counter screen in human keratinocytes (AID 1919968; active = well fitted curve in the direction sought with a large enough effect in the repeat runs; an effect the other way counts as inactive or inconclusive; also: nearly all actives have a fitted effect of over 55% in size; also: potency is read from the fitted curve at half-maximal effect). An outline of the steps: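 KeratinoSens HaCaT cells, 1,500/well, preincubated 5 h, then exposed to compounds in DMSO for 23 h at 37 C/5% CO2. Viability read as CellTiter-Fluor fluorescence after 1 h, in the same wells as the ARE-luciferase read.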

For test [2], the target named is KiSS-1 receptor (Homo sapiens) (UniProt Q969F8). Briefly: Human kisspeptin (KISS1R) small molecule agonists, calcium flux assay in KISS1R-HEK293 cells (AID 1920064; active = well fitted curve in the direction sought with a large enough effect in the repeat runs; an effect the other way counts as inactive or inconclusive). An outline of the steps: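 HEK293 cells stably expressing human KISS1R were loaded with calcium dye for 1 h at 37 C, then given compound; fluorescence (Ex/Em 480/540) was read kinetically for 3 min. Fifteen concentrations, triplicate.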

Test [3] in a line: G protein-coupled receptor (GPCR) small molecule agonists, calcium flux assay: HEK293 wild type cell line counter screen (AID 1920065). An outline of the steps: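 Wild-type HEK293 cells plated 18 h, loaded with calcium dye 1 h at 37 C, then compounds added in agonist mode (ATP as positive control). Kinetic fluorescence Ex/Em 480/540 recorded 3 min at 1 sec intervals; 15 concentrations, triplicate.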

Test [4] is described as follows: p53 small molecule agonists, cell-based qHTS assay with human liver microsomes (AID 1963577). An outline of the steps:
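p53RE-bla reporter cells were pre-incubated 5 h at 37 C, then treated with compounds plus human liver microsomes (0.5 mg/mL final) and NADPH (0.5 mg/mL final) for 16 h at 37 C. Beta-lactamase activity was read by LiveBLAzer fluorescence after 2 h at room temperature.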

A short description of test [5]: p53 small molecule agonists, cell-based qHTS assay with rat liver microsomes (AID 1963578). A digest of the protocol: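 p53RE-bla cells were exposed to compounds together with rat liver microsomes (0.5 mg/mL final) and NADPH (0.5 mg/mL final) for 16 h at 37 C, then read by LiveBLAzer beta-lactamase fluorescence after 2 h at room temperature.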
Test [6] is described as follows: p53 small molecule agonists, cell-based qHTS assay with human liver microsomes: qHTS cell viability counter screen (AID 1963579). Also: nearly all actives have a fitted effect of over 45% in size. Also: potency is read from the fitted curve at half-maximal effect. A digest of the protocol: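 p53RE-bla cells (4,000/well) were pre-incubated 5 h at 37 C, then given compounds in DMSO plus human liver microsomes (0.5 mg/mL final) and NADPH (0.5 mg/mL final) for 16 h at 37 C. Viability was read by CellTiter-Glo luminescence.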

Test [7] is described as follows: p53 small molecule agonists, cell-based qHTS assay with rat liver microsomes: qHTS cell viability counter screen (AID 1963580). Also: nearly all actives have a fitted effect of over 45% in size. An outline of the steps: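 Intracellular ATP, by CellTiter-Glo luminescence, defines viability. HCT-116 p53RE-bla cells, 4,000 per well, were compound-treated in the presence of rat liver microsomes and NADPH for 16 h at 37 C.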
The nature of test [8]: p53 small molecule agonists, cell-based qHTS assay: qHTS cell viability counter screen (AID 1963581). Also: nearly all actives have a fitted effect of over 45% in size. A digest of the protocol: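 p53RE-bla HCT-116 cells, compounds added 5 h after plating and incubated 16 h at 37 C. Cytotoxicity measured in the same wells as intracellular ATP by CellTiter-Glo luminescence after 30 min at room temperature.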
Test [9] can be described thus: p53 small molecule agonists, cell-based qHTS assay (AID 1963582; active = well fitted activation curve with a large enough effect in the signal ratio in the repeat runs, not every such curve was filed as active; the % refers to the signal ratio). An outline of the steps: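 p53RE-bla reporter cells, compounds added in DMSO after 5 h plating, incubated 16 h at 37 C. Beta-lactamase read via 2 h room-temperature LiveBLAzer B/G FRET substrate, fluorescence intensity.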
Test [10] deals with 5-hydroxytryptamine receptor 2A (Homo sapiens) (UniProt P28223). Briefly: 5-hydroxytryptamine receptor 2A (HTR2A) small molecule antagonists, cell-based qHTS assay (AID 1963586). Also: nearly all actives have a fitted effect of over 45% in size. An outline of the steps:
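Antagonist-mode intracellular calcium assay: DOI (4 nM) added after 5 min compound pre-incubation at room temperature to dye-loaded HTR2A-CHO cells. Fluorescence followed for 3 min, sampled every second.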

Test [11] shares this target. Briefly: 5-hydroxytryptamine receptor 2A (HTR2A) small molecule agonists, cell-based qHTS assay (AID 1963587). Also: nearly all actives have a fitted effect of over 30% in size. An outline of the steps:
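Kinetic calcium-flux fluorescence (2 min, 1 sec intervals) after compound addition in agonist mode. HTR2A-CHO cells were cultured 18 h, then dye-loaded 1 h at 37 C.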

The target of test [12] is Muscarinic acetylcholine receptor M1 (Homo sapiens) (UniProt P11229). Briefly: Cholinergic receptor muscarinic 1 (CHRM1) small molecule antagonists, cell-based qHTS assay (AID 1963588). Also: nearly all actives have a fitted effect of over 40% in size. A digest of the protocol: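 CHRM1-CHO calcium-flux assay, antagonist mode. Cells were seeded 18 h, dye-loaded 1 h at 37 C and given compound for 5 min at RT, then acetylcholine was added at 50nM. FDSS fluorescence was read 3 min; 15 concentrations, three runs.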

Test [13] shares this target. The test is described as follows: Cholinergic receptor muscarinic 1 (CHRM1) small molecule agonists, cell-based qHTS assay (AID 1963589). Also: nearly all actives have a fitted effect of over 35% in size. An outline of the steps:
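CHO cells stably expressing human CHRM1 were loaded with calcium dye for 1 h at 37 C, then compound was added in agonist mode. Intracellular calcium fluorescence was followed kinetically at 1 s intervals. Fifteen concentrations were tested in three independent runs.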

The nature of test [14]: cAMP Responsive Elements (CRE) small molecule agonists, cell-based qHTS assay (AID 1963590). A digest of the protocol:
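CRE-bla HEK 293T cells, 2,000/well in DMEM with 10% dialyzed FBS and 25 mM HEPES, pre-incubated 18 h at 37 C, then exposed to compound 3 h at 37 C. Beta-lactamase reporter read with LiveBLAzer B/G FRET substrate after 2 h at room temperature.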

Test [15] can be described thus: cAMP Responsive Elements (CRE) small molecule antagonists, cell-based qHTS assay (AID 1963591; active = well fitted inhibition curve with a large enough effect in the signal ratio in the repeat runs, not every such curve was filed as active; the % refers to the signal ratio). An outline of the steps: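 CRE-bla HEK293T cells plated 18 h, then given compound plus NKH477 at 0.25 uM final for 3 h at 37C. Beta-lactamase reporter read with LiveBLAzer B/G FRET substrate after 2 h at room temperature.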
The target of test [16] is Beta-2 adrenergic receptor (Homo sapiens) (UniProt P07550). Briefly: Adrenergic beta2 receptor (ADRB2) small molecule antagonists, cell-based qHTS assay (AID 1963592). Also: series mostly up to about 92 µM; nearly all actives have a fitted effect of over 50% in size. A digest of the protocol:
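Cells (CHO, stable ADRB2 overexpression) incubated 18-20hr at 37C; compounds added from DMSO; agonist mix (1nM isoproterenol, 100uM IBMX, 25uM Ro-20-1724) added; 0.5hr RT; d2-cAMP and anti-cAMP-cryptate added; 1hr RT; 665/615 nm read.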

In test [17] the target is D(2) dopamine receptor (Homo sapiens) (UniProt P14416). The test is described as follows: Dopamine D2 receptor (DRD2) small molecule agonists, cell-based qHTS assay (AID 1963594). Also: nearly all actives have a fitted effect of over 35% in size. A digest of the protocol: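 cAMP accumulation in DRD2-HEK293 cells measured by HTRF after 1 h detection; compounds added 10 min before NKH477 (200nM […]) forskolin-analogue stimulation, 30 min at room temperature, with Ro20-1724 present at 0.1 mM final.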

For test [18] the target is unchanged. The test is described as follows: Dopamine D2 receptor (DRD2) small molecule antagonists, cell-based qHTS assay (AID 1963595; active = well fitted inhibition curve with a large enough effect in the signal ratio in the repeat runs, with a control signal flat; the % refers to the signal ratio). A digest of the protocol:
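Antagonist mode in DRD2-HEK293 cells: after compound addition with 0.1 mM Ro20-1724, cells received quinpirole (12 nM) and NKH477 (200 nM) for 30 min at room temperature; HTRF cAMP read after 1 h detection.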

Test [19] has as its target Beta-2 adrenergic receptor (Homo sapiens) (UniProt P07550). Briefly: Adrenergic beta2 receptor (ADRB2) small molecule agonists, cell-based qHTS assay (AID 1963593).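 Also: CHO cells stably overexpressing human ADRB2.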 An outline of the steps: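 CHO cells stably over-expressing ADRB2 were plated overnight at 37C, then dosed with compounds plus a stimulation mix containing 100uM IBMX and 25uM Ro-20-1724 for 0.5hr at room temperature. cAMP was measured by HTRF competition, 1hr.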

Test [20] can be described thus: Nuclear factor erythroid 2-related factor 2/antioxidant responsive element (Nrf2/ARE) small molecule agonists: luciferase reporter gene qHTS assay in human keratinocytes (AID 1919969). Also: nearly all actives have a fitted effect of over 35% in size. Also: potency is read from the fitted curve at half-maximal effect.

Sequence of Muscarinic acetylcholine receptor M1 (Homo sapiens) (P11229 whole entry, looked up): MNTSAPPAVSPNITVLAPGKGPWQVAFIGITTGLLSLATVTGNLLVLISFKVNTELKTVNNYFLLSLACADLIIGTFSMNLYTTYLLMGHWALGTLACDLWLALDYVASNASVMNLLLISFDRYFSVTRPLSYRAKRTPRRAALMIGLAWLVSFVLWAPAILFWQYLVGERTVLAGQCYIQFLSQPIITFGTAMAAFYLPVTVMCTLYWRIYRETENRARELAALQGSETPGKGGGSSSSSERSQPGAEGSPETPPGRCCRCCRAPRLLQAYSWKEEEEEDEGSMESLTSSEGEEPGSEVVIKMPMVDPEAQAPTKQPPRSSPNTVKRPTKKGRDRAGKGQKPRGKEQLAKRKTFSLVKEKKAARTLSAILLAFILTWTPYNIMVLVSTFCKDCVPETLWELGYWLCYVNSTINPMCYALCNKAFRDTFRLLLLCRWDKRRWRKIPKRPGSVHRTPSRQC
Sequence of Beta-2 adrenergic receptor (Homo sapiens) (P07550 whole entry, looked up): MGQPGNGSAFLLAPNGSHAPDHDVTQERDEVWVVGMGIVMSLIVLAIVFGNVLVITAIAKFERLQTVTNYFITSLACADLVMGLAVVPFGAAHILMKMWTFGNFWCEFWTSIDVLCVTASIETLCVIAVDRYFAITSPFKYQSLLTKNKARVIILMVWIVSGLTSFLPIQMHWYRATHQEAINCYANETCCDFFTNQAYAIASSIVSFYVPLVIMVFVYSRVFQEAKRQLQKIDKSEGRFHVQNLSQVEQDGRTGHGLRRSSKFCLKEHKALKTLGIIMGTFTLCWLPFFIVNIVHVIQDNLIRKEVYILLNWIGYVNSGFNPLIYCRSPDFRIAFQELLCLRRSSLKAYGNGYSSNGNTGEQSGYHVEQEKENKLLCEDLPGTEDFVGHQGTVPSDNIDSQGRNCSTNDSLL
Sequence of D(2) dopamine receptor (Homo sapiens) (P14416 whole entry, looked up): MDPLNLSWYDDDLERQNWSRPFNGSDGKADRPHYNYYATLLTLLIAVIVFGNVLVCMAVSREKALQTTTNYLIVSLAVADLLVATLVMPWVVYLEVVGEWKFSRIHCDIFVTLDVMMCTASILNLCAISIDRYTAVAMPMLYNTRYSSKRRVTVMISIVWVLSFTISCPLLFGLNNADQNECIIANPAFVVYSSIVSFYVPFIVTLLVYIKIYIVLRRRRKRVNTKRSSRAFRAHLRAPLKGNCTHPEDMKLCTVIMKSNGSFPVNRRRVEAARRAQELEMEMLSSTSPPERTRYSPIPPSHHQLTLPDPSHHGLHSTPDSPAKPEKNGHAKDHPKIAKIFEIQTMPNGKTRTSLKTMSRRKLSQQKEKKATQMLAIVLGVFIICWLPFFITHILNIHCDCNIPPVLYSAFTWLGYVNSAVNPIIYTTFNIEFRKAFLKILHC
Sequence of KiSS-1 receptor (Homo sapiens) (Q969F8 whole entry, looked up): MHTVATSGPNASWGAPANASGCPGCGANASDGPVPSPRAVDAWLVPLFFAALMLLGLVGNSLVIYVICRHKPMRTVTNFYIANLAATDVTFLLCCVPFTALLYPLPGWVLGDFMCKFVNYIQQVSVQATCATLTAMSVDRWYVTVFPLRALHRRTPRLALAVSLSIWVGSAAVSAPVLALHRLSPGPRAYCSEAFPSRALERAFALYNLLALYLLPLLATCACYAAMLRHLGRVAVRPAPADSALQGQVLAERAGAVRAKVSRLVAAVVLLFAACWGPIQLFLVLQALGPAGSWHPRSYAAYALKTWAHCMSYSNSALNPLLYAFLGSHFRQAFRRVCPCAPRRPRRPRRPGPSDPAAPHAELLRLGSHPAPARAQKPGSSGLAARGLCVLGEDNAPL
Sequence of 5-hydroxytryptamine receptor 2A (Homo sapiens) (P28223 whole entry, looked up): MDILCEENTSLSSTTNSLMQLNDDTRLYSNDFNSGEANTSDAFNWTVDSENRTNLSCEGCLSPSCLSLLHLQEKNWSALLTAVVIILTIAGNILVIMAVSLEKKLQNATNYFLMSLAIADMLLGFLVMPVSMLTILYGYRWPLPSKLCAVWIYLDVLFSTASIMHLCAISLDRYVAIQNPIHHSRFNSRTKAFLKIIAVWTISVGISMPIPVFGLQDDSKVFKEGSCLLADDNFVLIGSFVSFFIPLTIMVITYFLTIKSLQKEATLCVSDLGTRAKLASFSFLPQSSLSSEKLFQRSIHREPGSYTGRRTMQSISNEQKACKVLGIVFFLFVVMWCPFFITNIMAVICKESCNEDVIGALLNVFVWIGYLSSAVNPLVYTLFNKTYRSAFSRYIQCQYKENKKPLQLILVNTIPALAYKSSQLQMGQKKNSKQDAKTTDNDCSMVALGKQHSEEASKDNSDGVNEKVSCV

`C=C(C)C(=O)OC`: the Potency result in test [1], in [2], in test [3], in test [4], in test [5] and in [6] was “inactive” each time. Besides, the Potency entry in test [7], in test [8], in test [9], in [10], in [11] and in test [12] was “inactive” each time. For the same compound, the Potency entry in test [13], in test [14], in test [15], in test [16], in [17] and in test [18] was “inactive” throughout.

Consider `C[C@@]12CCC[C@H]1[C@@H]1CC[C@H]3C[C@@H](O)CC[C@]3(C)[C@H]1CC2`, for which the Potency entry in test [1], in test [2], in test [3], in [4], in test [5] and in test [6] was “inactive” in each case. Further, the Potency entry in test [7], in [8], in test [9], in [10], in test [11] and in test [12] was “inactive” each time. The Potency entry in test [13], in test [14], in test [15], in test [19], in test [17] and in test [18] was “inactive” each time.

In the case of `O=C1C=CC(=O)N1c1cccc(N2C(=O)C=CC2=O)c1`, the Potency in [1] was 54.5 µM (active); in [20] it was 4.86 µM (active); in [6], 40.8 µM (active). The Potency entry in test [3], in test [4], in test [9], in test [10], in [12] and in test [13] was “inactive” in each case.

For the compound `Cc1cccc(C)c1NC(=O)C(C)N` (stereo not drawn), the Potency entry in test [1], in test [20], in test [3], in test [4], in test [6] and in test [7] was “inactive” throughout. The Potency entry in test [8], in test [14], in [15], in test [19], in test [17] and in [18] was “inactive” each time.

As for `COc1ccnc2c1CCCCC2S(=O)c1nc2ccccc2[nH]1` (stereo not drawn), the Potency entry in [1], in [2], in test [3], in [4], in [5] and in [6] was “inactive” in each case. Further, the Potency result in test [7], in test [8], in test [9], in test [10], in test [11] and in [12] was “inactive” in each case. Besides, the Potency entry in test [13], in [14], in test [15], in [16], in test [19] and in test [17] was “inactive” each time. For the same compound, the Potency entry in test [18] is “inactive”.

On to `CC1=C(C(=O)O)N2C(=O)[C@@H](NC(=O)[C@H](N)C3=CCC=CC3)[C@H]2SC1`, for which the Potency entry in test [1], in test [20], in [3], in [6], in test [7] and in [8] was “inactive” each time. The Potency entry in [10], in test [11], in test [12], in [13], in test [14] and in test [15] was “inactive” each time. In addition, the Potency result in test [16], in test [19] and in test [18] was “inactive” each time.

In the case of `Cc1ccc([N+](=O)[O-])cc1Cl`, the Potency result in test [1], in test [2], in [3], in test [4], in test [5] and in test [6] was “inactive” throughout. Further, the Potency entry in test [7], in test [8], in test [9], in [10], in [11] and in [12] was “inactive” each time. The Potency entry in test [13], in test [14], in [15], in [17] and in test [18] was “inactive” throughout.
